Results from PubChem BioAssay AID1159580 (chemical genetic matrix, 2015).
About 2,000 (36%) of roughly 5,500 compounds were called active. Another 18% or so got no clear call; they are omitted. Rule as the data show it: active = normalized growth mostly below about 0.91 (no sharp cut-off); inconclusive = no clear call, values can overlap the other calls; inactive = mostly above about 0.92. This is one part of the list.

Test: chemical genetic growth profiling, strain panel (AID 1159580);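 also: tested at 20 µM; growth read once vehicle control cultures reached saturation at 30 °C; 1 = growth at the plate median or of vehicle wells; lower values mean less growth of the strain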
Conditions: growth OD

Measured: normalized growth

CCN(CC)C(=O)N1CCN(C)CC1
inactive: S. cerevisiae deletion strains, locus YJR075W, strain HOC1, stronger effect = lower value 1.03 | S. cerevisiae deletion strains, locus YKL009W, strain mrt4, stronger effect = lower value 0.989 | S. cerevisiae deletion strains, locus YKL068W, stronger effect = lower value 1 | S. cerevisiae deletion strains, locus YKL085W, strain MDH1 (second series), stronger effect = lower value 1.04 | S. cerevisiae deletion strains, locus YKL085W, strain MDH1, stronger effect = lower value 1.04 | S. cerevisiae deletion strains, locus YKL160W, strain elf1, stronger effect = lower value 0.975 | S. cerevisiae deletion strains, locus YKR001C, strain vps1, stronger effect = lower value 1.01 | S. cerevisiae deletion strains, locus YKR026C, strain gcn3, stronger effect = lower value 0.965 | S. cerevisiae deletion strains, locus YKR091W, strain srl3, stronger effect = lower value 0.949 | S. cerevisiae deletion strains, locus YLL001W, strain dnm1, stronger effect = lower value 0.997 | S. cerevisiae deletion strains, locus YLL026W, stronger effect = lower value 0.974 | S. cerevisiae deletion strains, locus YLL041C, strain sdh2, stronger effect = lower value 0.994 | S. cerevisiae deletion strains, locus YLR027C, strain aat2, stronger effect = lower value 0.964 | S. cerevisiae deletion strains, locus YLR039C, strain RIC1, stronger effect = lower value 0.975 | S. cerevisiae deletion strains, locus YLR058C, strain SHM2, stronger effect = lower value 1.02 | S. cerevisiae deletion strains, locus YLR102C, strain apc9, stronger effect = lower value 0.993 | S. cerevisiae deletion strains, locus YLR113W, strain HOG1, stronger effect = lower value 1 | S. cerevisiae deletion strains, locus YLR221C, strain rsa3, stronger effect = lower value 0.963 | S. cerevisiae deletion strains, locus YLR258W, strain gsy2, stronger effect = lower value 0.981 | S. cerevisiae deletion strains, locus YLR262C, strain YPT6 (second series), stronger effect = lower value 0.967 | S. cerevisiae deletion strains, locus YLR262C, strain YPT6, stronger effect = lower value 0.976 | S. cerevisiae deletion strains, locus YLR268W, strain sec22, stronger effect = lower value 1.01 | S. cerevisiae deletion strains, locus YLR320W, strain mms22, stronger effect = lower value 0.974 | S. cerevisiae deletion strains, locus YLR330W, strain CHS5, stronger effect = lower value 1.01 | S. cerevisiae deletion strains, locus YLR342W, strain FKS1 (second series), stronger effect = lower value 1.03 | S. cerevisiae deletion strains, locus YLR342W, strain FKS1, stronger effect = lower value 0.98 | S. cerevisiae deletion strains, locus YLR357W, strain rsc2, stronger effect = lower value 0.937 | S. cerevisiae deletion strains, locus YLR370C, strain arc18, stronger effect = lower value 0.97 | S. cerevisiae deletion strains, locus YLR371W, strain rom2, stronger effect = lower value 0.99 | S. cerevisiae deletion strains, locus YLR384C, strain iki3, stronger effect = lower value 0.989 | S. cerevisiae deletion strains, locus YLR418C, strain cdc73, stronger effect = lower value 0.947 | S. cerevisiae deletion strains, locus YML016C, strain PPZ1, stronger effect = lower value 1.01 | S. cerevisiae deletion strains, locus YML032C, strain rad52, stronger effect = lower value 0.995 | S. cerevisiae deletion strains, locus YML120C, strain ndi1, stronger effect = lower value 0.961 | S. cerevisiae deletion strains, locus YML124C, strain tub3, stronger effect = lower value 0.99 | S. cerevisiae deletion strains, locus YMR058W, strain fet3, stronger effect = lower value 0.979 | S. cerevisiae deletion strains, locus YMR078C, strain ctf18, stronger effect = lower value 0.993 | S. cerevisiae deletion strains, locus YMR125W, strain sto1, stronger effect = lower value 0.973 | S. cerevisiae deletion strains, locus YMR129W, stronger effect = lower value 0.964 | S. cerevisiae deletion strains, locus YMR205C, strain PFK2, stronger effect = lower value 0.97 | S. cerevisiae deletion strains, locus YMR223W, strain ubp8, stronger effect = lower value 0.993 | S. cerevisiae deletion strains, locus YMR231W, strain pep5, stronger effect = lower value 0.981 | S. cerevisiae deletion strains, locus YMR263W, strain SAP30, stronger effect = lower value 1.02 | S. cerevisiae deletion strains, locus YMR307W, strain GAS1, stronger effect = lower value 0.999 | S. cerevisiae deletion strains, locus YNL067W, strain RPL9B, stronger effect = lower value 1 | S. cerevisiae deletion strains, locus YNL071W, strain lat1, stronger effect = lower value 0.964 | S. cerevisiae deletion strains, locus YNL128W, strain TEP1, stronger effect = lower value 1.02 | S. cerevisiae deletion strains, locus YNL153C, strain GIM3, stronger effect = lower value 1.01 | S. cerevisiae deletion strains, locus YNL183C, strain NPR1, stronger effect = lower value 0.986 | S. cerevisiae deletion strains, locus YNL209W, strain ssb2, stronger effect = lower value 0.969 | S. cerevisiae deletion strains, locus YNL233W, strain BNI4, stronger effect = lower value 1.01 | S. cerevisiae deletion strains, locus YNL248C, strain rpa49, stronger effect = lower value 0.888 | S. cerevisiae deletion strains, locus YNL250W, strain rad50, stronger effect = lower value 1.01 | S. cerevisiae deletion strains, locus YNL271C, strain bni1, stronger effect = lower value 1 | S. cerevisiae deletion strains, locus YNL298W, strain CLA4, stronger effect = lower value 1.03 | S. cerevisiae deletion strains, locus YNL307C, strain MCK1, stronger effect = lower value 1 | S. cerevisiae deletion strains, locus YNL322C, strain KRE1 (second series), stronger effect = lower value 0.979 | S. cerevisiae deletion strains, locus YNR049C, strain mso1, stronger effect = lower value 0.942 | S. cerevisiae deletion strains, locus YNR052C, strain pop2, stronger effect = lower value 1 | S. cerevisiae deletion strains, locus YOL006C, strain TOP1, stronger effect = lower value 1.03 | S. cerevisiae deletion strains, locus YOL012C, strain htz1 0.747 | S. cerevisiae deletion strains, locus YOL147C, strain pex11, stronger effect = lower value 0.986 | S. cerevisiae deletion strains, locus YOR001W, strain rrp6, stronger effect = lower value 0.976 | S. cerevisiae deletion strains, locus YOR061W, strain CKA2, stronger effect = lower value 1.02 | S. cerevisiae deletion strains, locus YOR069W, strain VPS5, stronger effect = lower value 1.01 | S. cerevisiae deletion strains, locus YOR070C, strain gyp1, stronger effect = lower value 0.994 | S. cerevisiae deletion strains, locus YOR080W, strain dia2, stronger effect = lower value 0.985 | S. cerevisiae deletion strains, locus YOR083W, strain WHI5, stronger effect = lower value 0.995 | S. cerevisiae deletion strains, locus YOR106W, strain vam3, stronger effect = lower value 0.976 | S. cerevisiae deletion strains, locus YOR136W, strain idh2, stronger effect = lower value 0.991 | S. cerevisiae deletion strains, locus YOR144C, strain elg1, stronger effect = lower value 1 | S. cerevisiae deletion strains, locus YOR184W, strain ser1, stronger effect = lower value 1.02 | S. cerevisiae deletion strains, locus YOR231W, strain MKK1, stronger effect = lower value 1.02 | S. cerevisiae deletion strains, locus YOR265W, strain rbl2, stronger effect = lower value 0.989 | S. cerevisiae deletion strains, locus YOR270C, strain vph1, stronger effect = lower value 0.965 | S. cerevisiae deletion strains, locus YOR290C, strain snf2, stronger effect = lower value 0.966 | S. cerevisiae deletion strains, locus YOR316C, strain cot1, stronger effect = lower value 1 | S. cerevisiae deletion strains, locus YPL051W, strain arl3, stronger effect = lower value 1 | S. cerevisiae deletion strains, locus YPL078C, strain atp4, stronger effect = lower value 0.973 | S. cerevisiae deletion strains, locus YPL106C, strain sse1, stronger effect = lower value 0.898 | S. cerevisiae deletion strains, locus YPL240C, strain hsp82, stronger effect = lower value 0.974 | S. cerevisiae deletion strains, locus YPL241C, strain CIN2, stronger effect = lower value 1 | S. cerevisiae deletion strains, locus YPL256C, strain CLN2, stronger effect = lower value 1.04 | S. cerevisiae deletion strains, locus YPR119W, strain clb2, stronger effect = lower value 0.998 | S. cerevisiae deletion strains, locus YPR141C, strain kar3, stronger effect = lower value 0.981 | S. cerevisiae deletion strains, locus YPR163C, strain tif3, stronger effect = lower value 1 | S. cerevisiae deletion strains, locus YPR167C, strain met16, stronger effect = lower value 0.996 | S. cerevisiae deletion strains, strain wtn01, stronger effect = lower value 1.01 | S. cerevisiae strains, strain wild type, stronger effect = lower value 1.01
